Assay outcomes (PubChem)
Methyltransferases: Primary Screen for Target Class Profiling of Small Molecule Inhibitors of Methyltransferases; purified enzyme, MTase-Glo SAH luminescence; stronger effect = lower value; 3.9% of 25,000 active; calls only at 40 µM; call rule not given here
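Each enzyme was reacted with SAM and its substrate, with compounds tested once at 40 uM; SAH formed was read by MTase-Glo luminescence.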
Active calls of the source: *; ! = not active in a repeat. Only a selection was taken, and hits are over-represented in it overall. % is set by controls: 0 for no effect and ±100 for the full control effect.

O=C(NC1CCN(c2nc3ncccc3o2)C1)c1ccccc1F (stereo not drawn) was read as Methyltransferases inactive.
CC1=NOC2(CCN(C(=O)c3ccccc3)C2)C1 (stereo not drawn) was read as Methyltransferases inactive.
C/C(=C\CCC1(C)C2CCC(C2)C1(C)O)C(=O)O (stereo not drawn) was read as Methyltransferases inactive.
Screening CC(C)c1cccc2c(-c3ccccc3)cc(-c3ccc(-c4ccc(C(=O)O)cc4)[nH]3)nc12 returned Methyltransferases active.
Screening Cc1ccc(C)c(-c2cc(C(F)(F)F)nn2-c2ccc(S(N)(=O)=O)cc2)c1 returned Methyltransferases active.
`Cc1ccc(Cc2nn3c(SCC(=O)Nc4ccc(C)c(C)c4)nnc3[nH]c2=O)cc1` gave Methyltransferases inactive.
Screening CCC1c2ccc(C)n2CCN1C(=O)Nc1cccc(C)c1C (stereo not drawn) returned Methyltransferases inactive.
Nc1ncnc2c1c(-c1cccc(OCc3ccccc3)c1)cn2C1CC(CN2CCC2)C1 (stereo not drawn) was read as Methyltransferases active.
O=C(NCc1cccnc1)C1CN(S(=O)(=O)c2ccccc2)CC12CCCCC2 (stereo not drawn) was read as Methyltransferases inactive.
Screening C=CC(=O)Nc1cccc(Oc2nc(Nc3ccc(N4CCN(C)CC4)cc3OC)ncc2Cl)c1 returned Methyltransferases inactive.
Cc1cn(-c2cc(NC(=O)c3ccc(C)c(Nc4nccc(-c5cnccn5)n4)c3)cc(C(F)(F)F)c2)cn1 was read as Methyltransferases inactive.
O=C(O)C1=CO[C@@H](O[C@@H]2O[C@H](CO)[C@@H](O)[C@H](O)[C@H]2O)[C@@H]2C(CO)=CC[C@H]12 was read as Methyltransferases inactive.
For O=S(=O)(c1ccc(Br)cc1)c1nnn2c1nc(NCc1ccccc1)c1ccccc12 the results were Methyltransferases inactive.
Screening Cc1ccc(C2c3cccn3-c3sc4c(c3CN2C(=O)Nc2cc(F)ccc2F)CCCC4)cc1 (stereo not drawn) returned Methyltransferases inactive.
CC(C)C1c2cccn2CCN1C(=O)Nc1cc(F)ccc1F (stereo not drawn) was read as Methyltransferases inactive.
`COc1cc(/C=C/C(=O)O[C@H]2[C@H](O)[C@@H](CO)O[C@@]2(CO)O[C@H]2O[C@H](COC(=O)c3ccc(O)cc3)[C@@H](O)[C@H](O)[C@H]2O)cc(OC)c1OC` gave Methyltransferases inactive.
Screening CN(C)c1nc(NC2CCC(NC(=O)c3ccc(F)c(F)c3)CC2)nc2ccccc12 (stereo not drawn) returned Methyltransferases active.
Screening COc1ccc(C(=O)Nc2cnc(-c3ccc(Cl)cc3)nc2)cc1 returned Methyltransferases inactive.
`CCCN1C(=O)c2c(C(=O)NCc3ccc(Cl)cc3)ncn2CC1(C)C(=O)NCCC(C)C` (stereo not drawn) gave Methyltransferases inactive.
`N[C@@H](Cc1c[nH]c2ccc(O)cc12)C(=O)O` gave Methyltransferases inactive.
Fc1ccccc1Nc1ccnc(N2CC3CCC(C2)N3CC(F)(F)F)n1 was read as Methyltransferases inactive.
CCCn1c(=O)c2ccc(C(=O)NC(C)C)cc2n2c(=O)n(CC(=O)Nc3cccc(F)c3)nc12 was read as Methyltransferases inactive.
`COC(=O)C1=COC(OC2OC(CO)C(O)C(O)C2O)C2C1CC(OC(=O)C(O)CC(=O)O)C2C` (stereo not drawn) gave Methyltransferases active.
COc1cc2c(cc1OC)CN(CCc1ccc(NC(=O)c3cc(OC)c(OC)cc3NC(=O)c3cnc4ccccc4c3)cc1)CC2 was read as Methyltransferases inactive.
For CC1(C)CC[C@]2(C(=O)O[C@@H]3O[C@H](CO)[C@@H](O)[C@H](O)[C@H]3O)CC[C@]3(C)C(=CCC4[C@@]5(C)C[C@@H](O)[C@H](O)C(C)(C)C5[C@H](O)C[C@]43C)[C@@H]2[C@@H]1O (stereo partly drawn) the results were Methyltransferases inactive.
Screening Cc1cccc(Nc2nc(-c3ccncc3)cs2)c1 returned Methyltransferases active.
Screening CCc1nc(-c2c3n(c(=O)n(CC(=O)NC4CCCC4)c2=O)CCCCC3)no1 returned Methyltransferases inactive.
`Cc1ccc(C)c(S(=O)(=O)c2nnn3c2nc(NCc2ccccc2)c2ccccc23)c1` gave Methyltransferases inactive.
For Cc1cc(O[C@@H]2O[C@H](COC(=O)CC(=O)O)[C@@H](O)[C@H](O)[C@H]2O)c(C(C)C)cc1O the results were Methyltransferases inactive.
`C[C@@H]1O[C@@H](O[C@H]2[C@H](O)[C@@H](O)[C@H](OC[C@H]3O[C@@H](OC(=O)[C@]45CCC(C)(C)C[C@H]4C4=CCC6[C@@]7(C)C[C@H](O)[C@H](O[C@@H]8O[C@H](CO)[C@@H](O)[C@H](O)[C@H]8O)[C@@](C)(C(=O)O)C7CC[C@@]6(C)[C@]4(C)CC5)[C@H](O[C@@H]4O[C@H](CO)[C@@H](O)[C@H](O)[C@H]4O)[C@@H](O)[C@@H]3O)O[C@@H]2CO)[C@H](O)[C@H](O)[C@H]1O` (stereo partly drawn) gave Methyltransferases inactive.
For CC(C)CCN1CC[C@@H]2OCC(=O)N(Cc3ccccc3)[C@H]2CC1 the results were Methyltransferases inactive.
Screening CCc1cc2c(cc3n2CC(C)(C(=O)NC2CCCCCC2)N(CCc2ccccc2)C3=O)s1 (stereo not drawn) returned Methyltransferases inactive.
`Cn1cccc1C(=O)N1CC[C@H](CO)[C@H](NC(=O)C2CC2)C1` gave Methyltransferases inactive.
For Cc1ccc(CN2CCC(CNc3cc(C4CC(O)C4)ncn3)CC2)o1 (stereo not drawn) the results were Methyltransferases inactive.
Screening CCOCCCNC(=O)c1cc2n(n1)CC(C)(C(=O)NC1CCCCC1)N(C)C2=O (stereo not drawn) returned Methyltransferases inactive.
For COc1ccc(CC(=O)N2CCCC2C(=O)N2CCC(c3nc4ccncc4[nH]3)C2)cc1 (stereo not drawn) the results were Methyltransferases inactive.
O=C([C@@H]1C[C@H](Oc2ccccc2)CN1C(=O)Nc1ccccc1F)N1CCOCC1 was read as Methyltransferases inactive.
NS(=O)(=O)c1ccc(Nc2nc(OCC3CCCCC3)c3[nH]cnc3n2)cc1 was read as Methyltransferases active.
COc1ccc(C(=O)Cn2nc3n(CCC(C)C)c(=O)c4ccc(C(=O)NCC(C)C)cc4n3c2=O)cc1 was read as Methyltransferases inactive.
`CCc1cc(N2CCOCC(O)(CN3CCCC3)C2)nc(N2CCCC2)n1` (stereo not drawn) gave Methyltransferases inactive.
COCCN(C)Cc1ccc2nc3sc(C(=O)N(C)C4CCCCC4)cn3c2c1 was read as Methyltransferases active.
Screening CC(C)N(CCC(=O)c1ccc2ccccc2c1)Cc1ccccc1 returned Methyltransferases active!.
`COc1cc2ncnc(Nc3ccc(F)c(Cl)c3)c2cc1OCCCN1CCOCC1` gave Methyltransferases active.
For COc1ccc(-c2n[nH]n3c2nc(=O)c2ccc(C(=O)NCc4cccc(OC)c4)cc23)cc1 the results were Methyltransferases inactive.
Nc1nnc(-c2cccc(Cl)c2Cl)c(N)n1 was read as Methyltransferases inactive.
Screening COc1ccc(CN2C(=O)c3c(NC(C)=O)c4cc(C)ccc4n3CC2(C)C(=O)NC2CCCCCC2)cc1 (stereo not drawn) returned Methyltransferases inactive.
Screening C=C(C(=O)O)C1CC(O)C2(C)CCCC(=C)C2C1 (stereo not drawn) returned Methyltransferases active.
For COCc1nnc2n1CCC(NC(=O)C1CC=CC1)CC2 (stereo not drawn) the results were Methyltransferases inactive.
Screening O=C(C1CCCN1[S+](=O)([O-])c1cccc(C(F)(F)F)c1)N1CCC(N2Cc3cccn3C2=O)CC1 (stereo not drawn) returned Methyltransferases inactive.
